# HCV inh – inhibitors of hepatitis C virus infection. 340,000 tested, 3.4% active. AID 651820. Huh7.5.1 HCVcc-Cre infection, luciferase reporter, 44 h. Potency, µM (series often up to 41.8 µM), hits mostly inhibitors; active = well fitted inhibition curve with a large enough effect; inconclusive = small, poorly fitted or top-dose-only effect, or another doubt; inactive = no such curve, though single readings can be large or run the other way
#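 HCVcc-Cre virus at an moi near 0.5 was added right after compound to cells cultured 4 h from seeding (1,000 cells/well). Luciferase activity was determined 44 h later, 15 min after substrate addition at RT.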
# VACV mCherry inh – vaccinia inhibition (mCherry reporter); Vaccinia virus mCherry reporter infection, fluorescence; Potency, µM (series often up to 36.5 µM), usual class: inhibitors; 310,000 tested, 0.63% active; calls by dose curve; tested in A549 cells; also: nearly all actives have a fitted effect of over 35% in size
# Marburg entry inh – Marburg virus entry inhibition; Potency, µM (doses to about 37.8 µM), usual class: inhibitors; AID 540276; 300,000 tested, 1.8% active; Marburg virus pseudotyped entry inhibition, cell reporter; calls by dose curve; tested in HEK293 cells
# LASV entry inh – inhibitors of Lassa virus binding or cell entry; Lassa virus pseudotype entry inhibition, cell reporter; Potency, µM (doses to about 37.9 µM), hits mostly inhibitors; 300,000 tested, 1.2% active; calls by dose curve; tested in HEK293 cells; also: nearly all actives have a fitted effect of over 50% in size
# Vaccinia Venus – vaccinia inhibition (Venus reporter); 330,000 tested, 0.46% active; Vaccinia virus Venus reporter expression, fluorescence; Potency, µM (highest dose often 36.5 µM), most hits filed as inhibitors; calls by dose curve; tested in A549 cells; also: nearly all actives have a fitted effect of over 30% in size
# HCMV antiviral – inhibitors of human cytomegalovirus; HFF cells, HCMV-luciferase reporter, 72 h; hits give low values; activity change, negative = inhibition, % at 57.5 µM; 410,000 tested, 4.5% active; in the data active = activity change below about -60%; inconclusive = no clear call, values can overlap the other calls; inactive = above about -39%
#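 Two-dose cell screen: HFF monolayers treated with compounds and infected with luciferase-expressing HCMV at 1 PFU/cell, 72 h at 37C, then lysed for luciferase measurement.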
# Numbers stand for hits; i = inactive; ? = inconclusive; nt = not tested or not shown; ! = repeats disagree; [ ] = dose if it differs, or a comment. Shown are actives, neighbours in structure and some others; about 7.8% of the full set was active somewhere.
SMILES,HCV inh,VACV mCherry inh,Marburg entry inh,LASV entry inh,Vaccinia Venus,HCMV antiviral
CNC(=S)N/N=C/C1=CCC2CC1C2(C)C (stereo not drawn),i,i,i,1.3µM,i,i
c1ccc(CNc2nc(NCc3ccccc3)c3ccccc3n2)cc1,?,i[7.34 µM],?,10µM,i[7.34 µM],nt
O=C(COC(=O)c1c2ccccc2cc2ccccc12)NCC(F)(F)F,11µM,i,i,i,?,i
Cc1sc(NC(=O)Cn2c(=O)oc3ccccc32)nc1-c1ccc(Cl)cc1,?,i,i,i,i,-60.5
Cc1ccc(C(=O)c2ccccc2C(=O)OCC(=O)Nc2cccc([N+](=O)[O-])c2)cc1,i,i,?,i,?,i
CN1/C(=C\C(=O)Nc2ccc(Br)cc2)C(C)(C)c2ccccc21,i,i,i,?,i,i
O=C(CSc1nnc(NC(=O)c2ccccc2[N+](=O)[O-])s1)NC1CCCC1,i,i,i,i,i,i
CCC[C@@H](CN1CCC[C@H]1CN1C(N)=NC[C@H]1C(C)C)N1C[C@@H]([C@H](C)CC)N(CCCC2CCCC2)C1=N,i,i,nt,nt,i,i
CC(=O)c1c(C)[nH]c(C(=O)Nc2ccc(N3CCCCCC3)cc2)c1C,nt,?,nt,nt,i,i
Cc1csc(CNc2ncnc3ccc(-c4ccc5c(c4)OCO5)cc23)c1,nt,nt,nt,nt,nt,-69
O=C(CN1c2ccccc2S(=O)(=O)c2ccccc21)Nc1ccccc1Cl,nt,i,nt,?,i,i
COC(=O)C[C@H](NC(=O)Cn1cnc(C(=O)Nc2ccc(C)c(C)c2)n1)C(=O)OC,i,i,i,nt,i,-65
Cc1c(NC(=O)c2cccs2)cccc1-c1nc2cc(Cl)ccc2o1,nt,i,i,i,i,i
CNc1nc2cnc(-c3cc(OC)c(OC)c(OC)c3)cc2n1Cc1ccccc1,nt,nt,nt,nt,nt,i
CCC1=C(O)CC(O)=C(C2NNC(CCC(=O)O)C2C2NC3CCCCC3N2C)C1 (stereo not drawn),nt,nt,i,nt,nt,nt
Cc1ccccc1C(=O)Nc1ccc(OCc2cc(=O)n3ccccc3n2)cc1,nt,i,nt,?,i,?
COc1ccc(Nc2nc(N3CCCCC3)c3ccccc3n2)cc1,?,?,?,?,?,-64
O=c1c2ccccc2nc(/C=C/c2cccnc2)n1Cc1ccccc1,i,i,?,?,i,-98
CCN(CC)C(=O)[C@H]1CC(CC(=O)NCc2cccc(C(F)(F)F)c2)C(=O)N2CCc3c([nH]c4ccccc34)[C@]12C (stereo partly drawn),13µM,i,nt,nt,i,i
Cc1ccc(C(O)(c2ccccc2)c2ccccc2C(C)N(C)C)c(C)c1 (stereo not drawn),?,?,5.8µM,8.2µM,?,?
Cc1nn(-c2nccs2)c2c1C(=O)CC(C)(C)C2Br (stereo not drawn),i,i,nt,nt,?,-70
Cc1ccc2c(CNCc3cccs3)c(C(=O)O)n(Cc3ccc(F)cc3)c2c1,nt,i,nt,?,i,-102
COc1ccc(-c2c[n+](CC(=O)OC3CC(C)CCC3C(C)C)c3n2CCC3)cc1 (stereo not drawn),?,nt,nt,nt,nt,-99.7
CCNC(=O)/C(C#N)=C/c1c(N(Cc2ccccc2)Cc2ccccc2)nc2ccccn2c1=O,11µM,i,?,?,?,?
CCOC(=O)c1c(-c2cccs2)csc1NC(=O)CN(CC)CC,11µM,nt,?,?,nt,i
SMILES,HCV inh,VACV mCherry inh,Marburg entry inh,LASV entry inh,Vaccinia Venus,HCMV antiviral
CC=C(C)[C@H](O)C[Si](C)(C)c1ccccc1,nt,nt,i,nt,nt,nt
COc1ccc(-c2nc(NC(=O)C3CC(=O)N(c4ccc5c(c4)OCCO5)C3)sc2C)cc1 (stereo not drawn),?,?,?,?,?,-96.1
CCOc1ccccc1NC(=O)c1c(NC(=O)COc2ccccc2)sc2c1CCCCC2,nt,i,nt,i,i,i
C=CCn1c(SCC(=O)c2cccs2)nc2sc(CC)cc2c1=O,3.2µM,nt,?,?,nt,?
CCOc1ccc(-n2c(SCc3cc(=O)oc4cc(C)c(C(C)C)cc34)nnc2-c2cccnc2)cc1,?,i,i,i,i,-80
COc1ccc(CNC(C)C2COc3ccccc3O2)c(OC)c1 (stereo not drawn),i,nt,11µM,i,i,i
COc1ccc(OC2CCN(S(=O)(=O)c3ccc(OC)cc3)CC2)cc1,?,i,i,?,i,?
NNc1nc2c(-c3cccc(C(F)(F)F)c3)nnn2c2ccccc12,14µM,?,?,?,i,i
Cc1nc2ccn(Cc3cccnc3)c(=O)c2cc1C(=O)Nc1ccc(F)cc1F,nt,i,nt,i,i,i
Cc1ccc(-n2cnnn2)cc1S(N)(=O)=O,nt,i,nt,?,i,i
CCCNC(=O)OC[C@H]1O[C@H](CCON=C(C)CCC(=O)OC[C@H]2O[C@H](C#Cc3ccccc3)C=C[C@H]2Oc2ccc(C)cc2)C=C[C@H]1Oc1ccc(OC)cc1,nt,nt,i,nt,nt,nt
CCN(Cc1ccccc1)S(=O)(=O)c1ccc(C(=O)N(CCCN(C)C)c2nc3cc4c(cc3s2)OCCO4)cc1,11µM,i,?,?,?,i
CN1/C(=C/C(=O)C2CC2)C(C)(C)c2ccccc21,i,i,i,i,i,i
COc1cc(NC(=O)CSc2ccc(-c3ccccn3)nn2)cc(OC)c1,?,11µM,?,?,?,?
CCOc1ccccc1NC(=O)C1CCN(c2nc(-c3ccc(OC)cc3)no2)CC1,i,i,nt,nt,i,i
CCCCn1nc(C(=O)NC2CCCCCC2)c2ccccc2c1=O,i,i,?,i,i,i
CCOC(=O)c1c(S(=O)(=O)N2CCCC(C(=O)N3CCN(c4ccccc4)CC3)C2)c(C)n(C)c1C (stereo not drawn),nt,i,nt,i,i,i
O=C(c1ccc(-n2c(SCc3cccc(F)c3)nc3ccccc3c2=O)cc1)N1CCOCC1,i,i,i,i,i,-62.9
Cc1cccn2c(=O)c3cc(C(=O)NCC4CCCO4)c(=N)n(CC4CCCO4)c3nc12 (stereo not drawn),i,i,?,i,i,-70
CCOC(=O)c1c(NC(=O)c2cc(=O)c3c(C)cc(C)cc3o2)sc(C(C)=O)c1C,nt,i,i,?,i,i
O=C(NCc1ccc2c(c1)OCO2)c1ccc(Cl)nc1,i,i,i,i,i,i
Cc1ccc2occ(CC(=O)N3CCN(c4cccc(Cl)c4)CC3)c2c1,nt,i,i,i,i,-71
CCN(C(=O)C1CCN(c2nc(-c3ccc(OC)cc3)no2)CC1)c1ccccc1,10µM,i,nt,nt,?,i
Cc1nc2c(o1)C(=O)c1ccccc1C2=Nc1ccccc1,2.8µM,2.5µM,?,11µM,2.8µM,-100
COc1ccccc1OCC(=O)N/N=C/c1c(O)ccc2ccccc12,nt,nt,nt,nt,nt,-109

# Assay outcomes deposited in PubChem BioAssay by National Center for Advancing Translational Sciences (NCATS).
